For 40 compounds, Potency results are on record in PubChem BioAssay (Tox21).

Records with an inconclusive call do not appear. A call without a number means that no potency is given here. The source made the active and inactive calls. Calls follow the shape of the dose curve; as a rule, active = well fitted inhibition curve with a large enough effect in the signal ratio in the repeat runs; inconclusive = weak or mixed curves, or effect the other way; inactive = flat fitted curve, though single readings scatter; the % refers to the signal ratio. Positions of bridges follow the written chain, without caps; N, C: chain ends. Non-standard residues stand in square brackets, D forms with d. Residues, ends and D or L forms follow the SMILES beside them. *: point of attachment. X2 = CC[C@H](C)CCCCC(=O)*; Dab = NCC[C@H](N)C(=O)O
Potency is read from the fitted curve at half-maximal effect.

This experiment is described as follows: qHTS assay for small molecule disruptors of the mitochondrial membrane potential (AID 720635). As to conditions: HepG2 mitochondrial membrane potential, Mito-MPS dye ratio; series mostly up to 83.2 µM. An excerpt: U.S. Tox21 Program National Center for Advancing Translational Sciences [NCATS] NIH Chemical Genomics Center [NCGC] U.S. Environmental Protection Agency [EPA] National Institutes of Environmental Health Sciences [NIEHS] National Toxicology Program [NTP] U.S. Food and Drug Administration [FDA] Tox21 Assay Overview: Mitochondrial membrane potential (MMP), one of the parameters for mitochondrial function, is generated by mitochondrial electron transport chain that creates an electrochemical gradient by a series of redox reactions. This gradient drives the synthesis of ATP, a crucial molecule for various cellular processes. Measuring MMP in living cells is commonly used to assess the effect of chemicals on mitochondrial function. […] The dye accumulates in the mitochondria of healthy cells as aggregates, with red fluorescence. The mitochondrial potential collapses and the dye can no longer accumulate in the mitochondria and remains in the cytoplasm in monomers, with green fluorescence.
Tox21 Assay Protocol Summary: 2,000 HepG2 cells in 5 uL/well were dispensed into black, clear-bottom 1536-well plates using a Multidrop Combi (Thermo Scientific) dispenser. The assay plates were incubated overnight at 37C to allow cells to attach to the wells, followed by the transfer of 23 nL compound or DMSO vehicle by a pin tool (Kalypsys). The plates were incubated for 1 hr at 37C and 5% CO2, followed by the addition of 5 uL of 2X Mito-MPS dye (BD Biosciences) into each well using Flying Reagent Dispenser (Aurora Discovery) and then following 30 min incubation at 37C. Fluorescence intensity (490nm excitation and 535nm emission for monomers; and 540nm excitation and 590nm emissions for aggregates) was measured using an Envision plate reader.
As to `C#CCC(Cc1cnc2nc(N)nc(N)c2n1)c1ccc(C(=O)N[C@@H](CCC(=O)O)C(=O)O)cc1` (stereo not given in full), the Potency entry was “inactive”.

Take `CCC(=O)O[C@]1(C(=O)CCl)[C@@H](C)C[C@H]2[C@@H]3C[C@H](F)C4=CC(=O)C=C[C@]4(C)[C@@]3(F)[C@@H](O)C[C@@]21C`: the Potency was 11.9 µM (active).

On to `CCOC(=O)CCC(=O)O[C@H]1[C@H](O[C@@H]2[C@@H](C)[C@H](O[C@H]3C[C@@](C)(OC)[C@@H](O)[C@H](C)O3)[C@@H](C)C(=O)O[C@H](CC)[C@@](C)(O)[C@H](O)[C@@H](C)C(=O)[C@H](C)C[C@@]2(C)O)O[C@H](C)C[C@@H]1N(C)C`, for which the Potency entry is “inactive”.

Regarding `CC(=O)O[C@H]1C[C@@H]2CC[C@@H]3[C@H](CC[C@@]4(C)[C@H]3C[C@H](N3CC[N+](C)(C)CC3)[C@@H]4OC(C)=O)[C@@]2(C)C[C@@H]1N1CC[N+](C)(C)CC1`, the Potency result was “inactive”.

`CC1(C)S[C@@H]2[C@H](NC(=O)[C@H](NC(=O)N3CCN(S(C)(=O)=O)C3=O)c3ccccc3)C(=O)N2[C@H]1C(=O)O`: the Potency result is “inactive”.

As for `CC1CCC(NC(=O)N(CCCl)N=O)CC1` (stereo not given), the Potency result is “inactive”.

Consider `O=C(Nc1ccc(O)cc1)c1ccccc1O`, for which the Potency is 5.96 µM (active).

Take `CC[C@H](C)CCCCC(=O)N[C@@H](CCN)C(=O)N[C@H](C(=O)N[C@@H](CCN)C(=O)N[C@H]1CCNC(=O)[C@@H]([C@H](C)O)NC(=O)[C@H](CCN)NC(=O)[C@H](CCN)NC(=O)[C@H](CC(C)C)NC(=O)[C@@H](CC(C)C)NC(=O)[C@H](CCN)NC1=O)[C@@H](C)O` (X2-[Dab]T[Dab][Dab][Dab][dL]L[Dab][Dab][dT]; lactam 4-C): the Potency result was “inactive”.

`CO/N=C(\C(=O)N[C@@H]1C(=O)N2C(C(=O)O)=CCS[C@H]12)c1csc(N)n1`: the Potency result is “inactive”.

As to `CCC(=O)Oc1ccc2c(c1)CC[C@@H]1[C@@H]2CC[C@]2(C)[C@@H](OC(=O)CC)CC[C@@H]12`, the Potency result is “inactive”.

As for `CC(=O)N[C@@H](C=O)[C@@H](O)[C@H](O)[C@H](O)CO`, the Potency entry is “inactive”.

For the compound `O=C1O[C@H]2[C@H](O)[C@@H]1OC(O)[C@H]2O` (stereo not given in full), the Potency entry was “inactive”.

On to `CCC(CN)CC(C)CCNCC(O)CNCC(C)CC(CC)CN` (stereo not given), for which the Potency entry was “inactive”.

On to `CN1CC(O)c2cc(N=NC(N)=O)c(O)cc21` (stereo not given), for which the Potency entry is “inactive”.

Consider `O=C(NCCNCC(O)COc1ccc(O)cc1)N1CCOCC1` (stereo not given), for which the Potency result is “inactive”.

Turning to `CS(=O)(=O)OCC(O)C(O)COS(C)(=O)=O` (stereo not given), the Potency result was “inactive”.

Turning to `CN[C@@H]1CCc2[nH]c3ccc(C(N)=O)cc3c2C1`, the Potency result was “inactive”.

On to `OCC(O)COc1ccc(Cl)cc1` (stereo not given), for which the Potency entry is “inactive”.

Regarding `CN1CCN2c3ncccc3Cc3ccccc3C2C1` (stereo not given), the Potency result was “inactive”.

Consider `CCOC(=O)[C@H](CS)NCCN[C@@H](CS)C(=O)OCC`, for which the Potency entry was “inactive”.

As for `CCN(CC)Cc1cc(Nc2ccnc3cc(Cl)ccc23)ccc1O`, the Potency result is “inactive”.

Take `CC1=C(/C=C/C(C)=C/C=C/C(C)=C/C(=O)Oc2c(C)c(C)c3c(c2C)CC[C@@](C)(CCC[C@H](C)CCC[C@H](C)CCCC(C)C)O3)C(C)(C)CCC1`: the Potency entry is “inactive”.

Turning to `CO[C@@H]1[C@@H](O[C@@H]2O[C@H](C)[C@@H](O[C@H]3C[C@@](C)(O)[C@@H](OC(=O)CC(C)C)[C@H](C)O3)[C@H](N(C)C)[C@H]2O)[C@@H](CC=O)C[C@@H](C)[C@@H](O)/C=C/C=C/C[C@@H](C)OC(=O)C[C@H]1O`, the Potency entry was “inactive”.

`C#C[C@]1(OC(C)=O)CC[C@H]2[C@@H]3CCC4=CC(=O)CC[C@@H]4[C@H]3CC[C@@]21C`: the Potency entry is “inactive”.

On to `CCOC(=O)Cc1cccc(-c2cc(CCCCCCc3ccc(O[C@H]4O[C@H](COC(C)=O)[C@@H](OC(C)=O)[C@H](OC(C)=O)[C@@H]4OC(C)=O)c(-c4cccc(CC(=O)OCC)c4)c3)ccc2O[C@H]2O[C@H](COC(C)=O)[C@@H](OC(C)=O)[C@H](OC(C)=O)[C@@H]2OC(C)=O)c1`, for which the Potency entry was “inactive”.

Take `C[C@H](O)[C@H](O)[C@H]1CNc2nc(N)[nH]c(=O)c2N1`: the Potency result is “inactive”.

For `CC[C@H](C)[C@@H]1NC(=O)[C@H](Cc2ccc(O)cc2)NC(=O)[C@@H](N)CSSC[C@@H](C(=O)N2CCC[C@H]2C(=O)N[C@@H](CC(C)C)C(=O)NCC(N)=O)NC(=O)[C@H](CC(N)=O)NC(=O)[C@H](CCC(N)=O)NC1=O`, the Potency result is “inactive”.

With `C#C[C@]1(O)CC[C@H]2[C@@H]3CCC4=CCCC[C@@H]4[C@H]3C(=C)C[C@@]21CC`, the Potency is 21.1 µM (active).

As for `C[N@+]12CCCC[C@@H]1CCC(=C(c1cccs1)c1cccs1)C2`, the Potency entry was “inactive”.

As to `CO[C@H]1C=CO[C@@]2(C)Oc3c(C)c(O)c4c(O)c(c(/C=N/N5CCN(C6CCCC6)CC5)c(O)c4c3C2=O)NC(=O)/C(C)=C\C=C[C@H](C)[C@H](O)[C@@H](C)[C@@H](O)[C@@H](C)[C@H](OC(C)=O)[C@@H]1C`, the Potency was 1.19 µM (active).

Consider `OCC(S)CS` (stereo not given), for which the Potency result is “inactive”.

As to `CC[C@]1(O)CC2CN(CCc3c([nH]c4ccccc34)[C@@](C(=O)OC)(c3cc4c(cc3OC)N(C)[C@H]3[C@@](O)(C(N)=O)[C@H](O)[C@]5(CC)C=CCN6CC[C@]43[C@@H]65)C2)C1` (stereo not given in full), the Potency is 10.6 µM (active).

On to `C[C@]12C=CC(=O)C=C1CC[C@@H]1[C@@H]2[C@@H](O)C[C@@]2(C)[C@H]1CC[C@]2(O)C(=O)COC(=O)CCC(=O)O`, for which the Potency entry is “inactive”.

For the compound `FC(F)(F)C(F)(F)C(F)(F)C(F)(F)C(F)(F)C(F)(F)F`, the Potency entry is “inactive”.

Turning to `C=C1C(=C/C=C2\CCC[C@]3(C)[C@@H]([C@H](C)CCCC(C)(C)O)CC[C@@H]23)C[C@@H](O)C[C@@H]1O`, the Potency was 10.6 µM (active).

On to `CCCC1C(=O)N2C(N(C)C)=Nc3ccc(C)cc3N2C1=O` (stereo not given), for which the Potency result was “inactive”.

For the compound `CC(=O)Nc1c(I)c(C(=O)N[C@H]2C(O)O[C@H](CO)[C@@H](O)[C@@H]2O)c(I)c(N(C)C(C)=O)c1I` (stereo not given in full), the Potency result was “inactive”.

In the case of `Cc1onc(-c2ccccc2)c1C(=O)N[C@@H]1C(=O)N2[C@@H]1SC(C)(C)[C@@H]2C(=O)O`, the Potency result is “inactive”.

Turning to `Cc1cccc(C)c1Nc1ncccc1C(=O)O`, the Potency is 23.7 µM (active).

With `CC[N+](C)(C)Cc1ccccc1Br`, the Potency result was “inactive”.
